Data published in PubChem BioAssay.
Active and inactive are the calls of the source. Unless noted, the rule behind the calls is not given here.

What was measured:
[1] = system: Wnt5a (protein binding on small-molecule microarray); assay: small molecules binding Wnt5a protein – biophysical, small-molecule microarray, 635/667 nm fluorescence, primary screen (AID 1142); details: 635 nm fluorescence, higher = more signal;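 note: fluorescence read at 667 nm with signal to noise per printed feature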
[2] = ATP-based viability of Huh7 replicon cells – cell-based, CellTiter-Glo luminescence, basal, 48 h, cytotoxicity control for HCV replication inhibitor project, primary screen (AID 1143); details: higher = more signal, called active from +8 up or from −8 down;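 note: Huh7 hepatoma cells carrying a hepatitis C replication reporter with no stimulus; test concentration not given here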
[3] = Pseudomonas biofilm growth suppression – PAO1 strain, BacTiter-Glo luminescence, LB-PBS, primary screen (AID 1144); details: P. aeruginosa PAO1 biofilm, 12 h, higher = more signal
[4] = basal CRE-LacZ reporter activity in PC12 – cell-based, unstimulated, primary screen (AID 1145); details: no forskolin, luminescence, 4.5 h, higher = more signal, called active from +8 up or from −8 down
[5] = forskolin-driven CRE-LacZ activity in PC12 – cell-based, CRE-LacZ reporter, forskolin-stimulated, primary screen (AID 1146); details: luminescence, 4.5 h, higher = more signal, called active from +8 up or from −8 down;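 note: PC12 cells with 6xCRE LacZ reporter stimulated by forskolin 10 µM; beta-galactosidase reporter signal reflecting CREB driven transcription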
[6] = molecular target: Streptavidin (Streptomyces avidinii) (UniProt P22629); assay: compounds binding control protein streptavidin – biophysical, small-molecule microarray, 635/667 nm fluorescence, artefact control for SMM compound annotation, primary screen (AID 1147); details: higher = more signal;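 note: signal reflects streptavidin binding to arrayed compounds as a control protein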
Streptavidin (Streptomyces avidinii), sequence (P22629 whole entry, looked up): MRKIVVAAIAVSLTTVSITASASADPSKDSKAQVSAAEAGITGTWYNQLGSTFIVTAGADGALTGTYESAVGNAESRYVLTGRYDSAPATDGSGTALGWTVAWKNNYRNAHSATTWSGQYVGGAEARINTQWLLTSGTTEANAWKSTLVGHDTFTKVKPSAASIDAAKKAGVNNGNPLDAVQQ

[7] = probe aInhba binding on compound microarray – biochemical, small-molecule microarray, 635/667 nm fluorescence, primary screen (AID 1148); details: higher = more signal;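 note: score merges 667nm spot fluorescence with signal-to-noise for antibody binding to printed compounds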
Torsin-1A (Homo sapiens) [8] = molecular target: Torsin-1A (Homo sapiens) (UniProt O14656); assay: TOR1A wild-type binding on microarray – cell lysate, small-molecule microarray, lysate, 635/667 nm, primary screen (AID 1149); details: COS7 hTOR1A-WT lysate, 635 nm fluorescence, higher = more signal
Torsin-1A (Homo sapiens), sequence (O14656 whole entry, looked up): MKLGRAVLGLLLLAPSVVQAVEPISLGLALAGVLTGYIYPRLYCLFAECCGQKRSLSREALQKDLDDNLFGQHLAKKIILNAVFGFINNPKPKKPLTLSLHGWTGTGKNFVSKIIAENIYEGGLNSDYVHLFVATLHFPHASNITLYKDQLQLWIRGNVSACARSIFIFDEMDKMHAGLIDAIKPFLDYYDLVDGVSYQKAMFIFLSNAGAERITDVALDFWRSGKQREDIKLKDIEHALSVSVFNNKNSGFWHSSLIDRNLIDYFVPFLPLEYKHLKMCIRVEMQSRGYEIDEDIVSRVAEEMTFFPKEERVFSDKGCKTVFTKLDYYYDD

Torsin-1A (Homo sapiens) [9] = molecular target: Torsin-1A (Homo sapiens) (UniProt O14656); assay: torsin A mutant lysate binding on microarrays – cell lysate, small-molecule microarray, COS7 lysate, 635/667 nm fluorescence, primary screen (AID 1150); details: COS7 hTOR1A mutant lysate, 635 nm fluorescence, higher = more signal;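 note: score pools 667 nm emission and signal to noise measuring lysate protein binding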
[10] = system: Sonic hedgehog protein (Shh); assay: Sonic hedgehog microarray binding compounds – biochemical, small-molecule microarray, 635/667 nm fluorescence, primary screen (AID 1151); details: 635 nm fluorescence, higher = more signal;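 note: Shh protein binding to compounds spotted on small-molecule microarray slides; score combines spot fluorescence intensity with signal-to-noise across triplicate slides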

| Compound | composite z-score [1] | z-score [2] | z-score [3] | z-score [4] | z-score [5] | composite z-score [6] | composite z-score [7] | composite z-score (Torsin-1A (Homo sapiens) [8]) | composite z-score (Torsin-1A (Homo sapiens) [9]) | composite z-score [10] |
| --- | --- | --- | --- | --- | --- | --- | --- | --- | --- | --- |
| C=CCC(OC(C)=O)[C@@H]1[C@@H](N(Cc2ccc(-c3ccccc3)cc2)C(=O)c2ccc(-c3ccccc3)cc2)c2cc(OCCCO)ccc2N1C(=O)c1ccc2ccccc2n1 (stereo not given in full) | -0.0949 | 0.115 (inactive) | 0.196 (inactive) | 0.992 (inactive) | 0.705 (inactive) | 0.21 | 0.333 | -0.178 | 0.342 | 0.767 |
| C=C(COC)/C(=C/C[C@H](OC(=O)c1ccncc1)c1ccc(OCCO)cc1)c1cc(C(=O)OC)ccc1OC | 0.457 | -3.86 (inactive) | -0.999 (inactive) | 5.8 (inactive) | 0.946 (inactive) | 0.616 | -0.0087 | 0.229 | 0.132 | 1.94 |
| CN(C)CCCNC(=O)[C@@]1(Cc2ccccc2I)c2ccccc2C(=O)N(Cc2ccccc2)[C@H]1c1ccc(CO)cc1 | 0.652 | -5.58 (inactive) | 0.113 (inactive) | 0.351 (inactive) | 2.56 (inactive) | -0.203 | -0.471 | 0.0857 | 0.325 | 1.41 |
| O=C1N(Cc2ccccc2)c2ccccc2[C@H]2OC(c3ccc(OCCCO)cc3)=N[C@@]12Cc1ccccc1 | 0.806 | -4.93 (inactive) | -0.0376 (inactive) | 0.708 (inactive) | -1.07 (inactive) | 0.0454 | 0.147 | -0.0599 | 0.242 | 1.64 |
| CCCC[C@H]1OB(O)C[C@H]2C1=C(COC)C[C@H]1C(=O)C=CC(=O)[C@H]12 | 0.269 | -1.06 (inactive) | -0.229 (inactive) | 10.7 (active) | 6.12 (inactive) | -0.045 | -0.0552 | 0.283 | -0.0615 | 1.63 |
| COCCOC(=O)N1C(=O)[C@@]2(c3cc(C#CC4=CCCCC4)ccc31)[C@H](c1ccccc1OCCO)N1[C@H](c3ccccc3)[C@H](c3ccccc3)OC(=O)[C@H]1[C@@H]2C(N)=O | 0.288 | -6.61 (inactive) | -1.73 (inactive) | -2.37 (inactive) | -1.6 (inactive) | 0.771 | -0.115 | 1.21 | 0.137 | 1.7 |
| CCCC[C@H]1OB(O)C[C@H]2C1=C(C)C[C@H]1C(=O)C=CC(=O)[C@H]12 | -0.0289 | -1.52 (inactive) | 0.244 (inactive) | 19.6 (active) | 14.8 (active) | 0.146 | -0.0292 | 0.935 | 0.527 | 1.71 |
| C=CCC(OC(C)=O)[C@@H]1[C@@H](N(Cc2cccc3ccccc23)C(=O)c2ccc(C)cc2)c2cc(OCCCO)ccc2N1C(=O)c1ccc2ccccc2n1 (stereo not given in full) | 0.0305 | -0.846 (inactive) | -0.106 (inactive) | 0.642 (inactive) | 0.154 (inactive) | 0.2 | 0.0664 | -0.0107 | 0.121 | 0.709 |
| CCCCC(O)C1C=CC2C(=O)N(C)C(=O)C2N1Nc1ccccc1 (stereo not given) | 0.0991 | 0.898 (inactive) | -0.556 (inactive) | -0.14 (inactive) | 0.721 (inactive) | 0.264 | 0.106 | 0.29 | 0.0531 | -0.768 |
| O=C1OCCC/C=C\[C@H]2OC34C=CCN(Cc5ccccc5)C(=O)[C@H]3N(CCCCCO)C(=O)[C@@H]4C12 (stereo not given in full) | -0.238 | 0.255 (inactive) | 1.2 (inactive) | 0.732 (inactive) | 0.327 (inactive) | -1.26 | -0.186 | -0.234 | -1.75 | 0.168 |
| COc1cc(OC)c(C(O)C2C=CC3C(=O)N(c4ccccc4)C(=O)C3N2Nc2ccccc2F)cc1Br (stereo not given) | 0.193 | -0.259 (inactive) | -1.14 (inactive) | 0.636 (inactive) | 0.758 (inactive) | 1.24 | 0.206 | 2.01 | 0.879 | -0.2 |
| COc1ccc(CC[C@H](O)c2cccc(OCC(=O)OC(C)(C)C)c2)cc1 | 0.42 | -3.93 (inactive) | -0.0717 (inactive) | 0.595 (inactive) | -0.251 (inactive) | 1.77 | 0.156 | 0.584 | 0.977 | 1.37 |
| COc1ccccc1CN1C(=O)c2ccccc2[C@](Cc2ccccc2I)(C(=O)NCCCN(C)C)[C@@H]1c1ccc(CO)cc1 | 0.168 | -5.84 (inactive) | 0.777 (inactive) | 3.31 (inactive) | 5.18 (inactive) | 0.956 | -0.187 | -0.26 | 0.409 | 0.814 |
| O=C1OCCC=C[C@H]2OC34C=CCN(c5ccc(Cl)cc5)C(=O)[C@H]3N(CCO)C(=O)[C@@H]4C12 (stereo not given in full) | -0.524 | 0.373 (inactive) | 0.108 (inactive) | -0.228 (inactive) | -0.256 (inactive) | -1.23 | -0.159 | -1.97 | -0.0899 | -0.524 |
| CCCC[C@@H](O)C1=C(COC)Cn2c(=O)n(-c3ccccc3)c(=O)n2[C@H]1CO | -0.296 | -0.915 (inactive) | -0.313 (inactive) | -0.0487 (inactive) | -1.11 (inactive) | -0.538 | -0.128 | -0.527 | -0.577 | 0.223 |
| COc1ccc(CCNC(=O)[C@@H]2c3ccccc3C(=O)N(CC34CC5CC(CC(C5)C3)C4)[C@H]2c2ccc(CO)cc2)cc1 | 0.788 | -3.34 (inactive) | -2.65 (inactive) | 0.441 (inactive) | -0.887 (inactive) | 0.4 | -0.0006 | 0.713 | 0.801 | 1.4 |
| COC(=O)C1=CC(CCCO)=CC(C2CC2)N(Cc2cccc(OC(F)(F)F)c2)C=C1C(=O)OC (stereo not given) | 0.172 | -1.15 (inactive) | -0.393 (inactive) | -0.0243 (inactive) | 0.969 (inactive) | 0.307 | 0.0711 | -0.38 | 0.497 | -0.153 |
| COc1ccc(NN2C(C(O)c3cc(C(F)(F)F)cc(C(F)(F)F)c3)C=CC3C(=O)N(C4CCCCC4)C(=O)C32)cc1 (stereo not given) | 0.397 | -2.42 (inactive) | -1.1 (inactive) | -0.723 (inactive) | -0.504 (inactive) | 0.837 | 1.19 | 0.408 | 1.19 | -0.0356 |
| CC[C@H](C)C(=O)O[C@H]1CC[C@]2(C)C3=C(CCC2C1(C)C)[C@]1(C)CC[C@H]([C@H](C)CCCC(C)C)[C@@]1(C)CC3 (stereo not given in full) | 0.0143 | 0.15 (inactive) | -0.0646 (inactive) | 0.947 (inactive) | -1.24 (inactive) | 0.984 | -0.292 | 0.214 | 0.339 | 0.613 |
| CN(C)CCCC[C@@H]1NC(=O)[C@H]2C[C@@H](C(=O)NCc3ccc(F)cc3)[C@@H](c3ccc(O)cc3)N2C1=O | 0.727 | 0.0491 (inactive) | 0.792 (inactive) | 0.0084 (inactive) | -0.19 (inactive) | -0.122 | 0.0676 | 1.12 | 0.587 | 2.15 |
| COC(=O)[C@H](Cc1ccc(O)cc1)N1CC2=CCCC=C[C@@H]2[C@H]1[C@H](O)Cc1ccccc1 | 0.0799 | -0.567 (inactive) | -1.21 (inactive) | 2.13 (inactive) | 1.24 (inactive) | -0.53 | 0.0108 | -0.246 | -0.0258 | 0.33 |
| C=CC(CO)NC(=O)OCC1c2ccccc2-c2ccccc21 (stereo not given) | 0.237 | 0.0812 (inactive) | 0.219 (inactive) | 1.03 (inactive) | 0.584 (inactive) | 0.0333 | -0.183 | 0.743 | 0.724 | 0.775 |
| O=C1NC(=O)C2C1C=CC(C(O)c1cccc(O)c1)N2Nc1ccc(Cl)cc1Cl (stereo not given) | -0.125 | -1.08 (inactive) | -0.355 (inactive) | 0.629 (inactive) | -0.45 (inactive) | 0.423 | -0.13 | -0.309 | 0.25 | -1.14 |
| COC(=O)[C@@]1(Cc2ccc(F)cc2)[C@H]2c3cc(C(=O)N4CCCC4)n(CCO)c3C[C@H]2CN1C(=O)c1ccccc1 | 0.181 | -0.225 (inactive) | 0.452 (inactive) | 0.201 (inactive) | -0.773 (inactive) | 0.0865 | -0.0719 | -0.113 | 0.0413 | -1.69 |
| C=C(COC)/C(=C/C[C@H](OC(=O)c1ccncc1)c1cccc(OCCO)c1)c1cnc2ccccc2c1 | 0.154 | 0.0839 (inactive) | 0.0918 (inactive) | 0.769 (inactive) | 0.506 (inactive) | 1.7 | 0.322 | 0.839 | 0.897 | 2.02 |
| C/C=C/CN(C(=O)C#Cc1ccccc1)[C@H](CO[Si](C)(C)C(C)(C)C)c1ccccc1 | -0.515 | -4.31 (inactive) | 1.09 (inactive) | 1.94 (inactive) | -0.757 (inactive) | -1.06 | -0.353 | -0.724 | -0.841 | 0.248 |
| CN1C(=O)C2C(C1=O)C1C=C(c3ccc(CO)cc3)C2C(c2cccs2)N1C (stereo not given) | -0.192 | -1.04 (inactive) | 2.04 (inactive) | 1.98 (inactive) | -0.999 (inactive) | 1.56 | -0.0523 | 0.233 | 0.221 | 0.237 |
| C[C@H]1C2[C@H](Cc3ccccc3)NC(=O)[C@]23C(=O)NCC(=O)N2CCC[C@H]2C(=O)NC/C=C\C/C=C/C3[C@@H]2O[C@]12C (stereo not given in full) | 0.0076 | 0.493 (inactive) | 0.716 (inactive) | 0.495 (inactive) | -0.294 (inactive) | -0.744 | -0.018 | -0.266 | -0.618 | 1.2 |
| CC(C)C[C@@H]1NC(=O)C([C@@H](C)OCc2ccccc2)NC(=O)[C@@]23C(=O)N[C@@H](Cc4ccccc4)C2[C@H](C)[C@@]2(C)O[C@H]2C3/C=C/CC/C=C/CNC1=O (stereo not given in full) | 0.237 | -4.9 (inactive) | -0.469 (inactive) | 1.76 (inactive) | -1.52 (inactive) | 0.264 | -0.206 | -0.608 | 0.32 | 1.07 |
